Source: PubChem BioAssay
KinaseGlo FLuc – blocks Kinase-Glo luciferase, a counter-screen artifact; Q27757; Kinase-Glo luciferase, ATP luminescence, 8 min; Potency, µM (series often up to 38.3 µM), without a hit: top-dose activity change, negative = inhibition, most hits filed as inhibitors; hit rate 0.28% among 200,000; also: % is scaled to controls: 0 for no effect and ±100 for the full control effect; nearly all actives have a fitted effect of over 60% in size
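Luminescence was the read-out, taken after 8-minute incubation at ambient temperature. Luciferase turned over luciferin with 10 uM ATP in imidazole pH 7.2 buffer containing KCl, MgCl2, Tween 20 and BSA.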
SMN2 splice up – increases expression of the SMN2 splice variant. hit rate 2.8% among 210,000. Potency, µM (doses to about 46.1 µM), for the others: at the highest dose activity change, positive = activation, hits mostly activators. AID 1458. HEK293 SMN2-luciferase splicing reporter, luminescence, 30-36 h; also: % of control where 0% means no effect; nearly all actives have a fitted effect of over 55% in size
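HEK293 cells carry an SMN2 minigene-luciferase reporter in which exon 7 inclusion puts luciferase in frame. Cells were seeded at 2000 cells/well, attached for 10-12 hours, then exposed to compounds for 30-36 hours at 37C before ONE-Glo luminescence.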
Rab9 promoter act – activators of Rab9 promoter; AID 485297; Huh7 Rab9 promoter-luciferase reporter, luminescence, 24 h; hit rate 2.8% among 320,000; Potency, µM (top dose mostly 9.22 µM), without a hit: at the top dose activation, negative = inhibition, hits mostly activators; also: % of control where 0% means no effect; nearly all actives have a fitted effect of over 60% in size
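Luminescence from Amplite-detected luciferase (10 minutes, ambient) reports Rab9 promoter activation. Before that, stable Rab9-luciferase Huh7 cells (1500/well, reduced-serum OP-MEM I plus 10% FBS) were exposed to compound for 24 hours at 37C.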
ELG1 genotoxic – inducers of genotoxicity in HEK293T ELG1-luciferase cells; hit rate 1.3% among 330,000; Potency, µM (highest dose often 46 µM), inactives show at the top dose activity change, positive = activation, usual class: activators; HEK293T ELG1-luciferase reporter, luminescence, 16 h; AID 504466; also: % of control where 0% means no effect; nearly all actives have a fitted effect of over 60% in size
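Quantitative HTS format in 1536-well plates. HEK293T ELG1-luciferase reporter cells receive test compound and are incubated 16 hr at 37 °C, 5% CO2; ONE-Glo added, 30 min room temperature, then luminescence read.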
NPC1 prom act – NPC1 promoter activation | Huh7 NPC1 promoter luciferase reporter, 24 h | Potency, µM (titrated, usually from 9.22 µM), for the others: at the top dose activation, actives largely listed as activators | hit rate 2.4% among 320,000; also: % of control where 0% means no effect; nearly all actives have a fitted effect of over 60% in size
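Luminescence from an NPC1 promoter-driven luciferase reporter in stably transfected Huh7 cells was measured after 24 h compound treatment at 37 °C, followed by 10 min ambient incubation with luciferase detection reagent.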
FLuc modulator – firefly luciferase modulation, counter-screen for miR-21 project | P08659 | purified FLuc, Km substrates, luminescence inhibition | Potency, µM (doses to about 57.5 µM), for the others: top-dose activity change, negative = inhibition, usual class: inhibitors | hit rate 6.9% among 360,000 | AID 588342;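 also: plate controls were vehicle for no effect and reference inhibitor for full effect; nearly all actives have a fitted effect of over 55% in size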
Target sequence (P08659 whole entry, looked up): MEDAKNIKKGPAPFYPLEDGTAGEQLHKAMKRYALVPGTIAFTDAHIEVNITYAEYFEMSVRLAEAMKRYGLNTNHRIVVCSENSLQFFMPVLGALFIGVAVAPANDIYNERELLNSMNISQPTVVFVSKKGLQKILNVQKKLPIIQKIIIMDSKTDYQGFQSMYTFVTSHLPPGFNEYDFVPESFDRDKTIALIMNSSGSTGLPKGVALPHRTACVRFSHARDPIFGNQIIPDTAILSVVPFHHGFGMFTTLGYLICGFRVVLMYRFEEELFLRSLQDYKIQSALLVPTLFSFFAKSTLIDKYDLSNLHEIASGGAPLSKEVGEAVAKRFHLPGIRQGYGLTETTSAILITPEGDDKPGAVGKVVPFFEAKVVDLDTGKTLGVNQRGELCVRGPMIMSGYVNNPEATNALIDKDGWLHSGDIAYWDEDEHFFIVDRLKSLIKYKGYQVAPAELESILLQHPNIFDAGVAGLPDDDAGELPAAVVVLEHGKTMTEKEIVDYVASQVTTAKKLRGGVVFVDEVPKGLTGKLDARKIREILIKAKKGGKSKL
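Purified P. pyralis luciferase (10nM final) with 10uM D-luciferin and 10uM ATP (Km levels) in 50mM Tris acetate pH 7.5, 10mM Mg acetate, 0.01% Tween-20, 0.05% BSA; qHTS 6-point titration, ~60 µM downward; luminescence read.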
Numbers without * were called inactive; ? = inconclusive; . = no result shown; [ ] = another dose, or the depositor's remark. An excerpt weighted towards active compounds, which were near 7.4% of everything screened. Calls follow the shape of the dose curve; as a rule, active = well fitted curve in the direction sought with a large enough effect; inconclusive = small, poorly fitted or top-dose-only effect, or another doubt; inactive = no such curve, though single readings can be large; an effect the other way counts as inactive or inconclusive. Potency is read from the fitted curve at half-maximal effect.

SMILES	KinaseGlo FLuc	SMN2 splice up	Rab9 promoter act	ELG1 genotoxic	NPC1 prom act	FLuc modulator
Clc1ccc(C2=NNC(=NCc3ccccc3)SC2)cc1	1%	17%	?	3%	?	17µM*
CSc1ccc(CCNC(=O)CN2C(=O)COc3ccc(S(=O)(=O)N4CCCCCC4)cc32)cc1	.	0%	.	.	.	-15%
O=C(Nc1sc2c(c1C(=O)Nc1cccc(Cl)c1)CCCC2)c1cccs1	.	-4%	.	.	.	-19%
CCn1c(SCC(=O)c2ccc3c(c2)OCCO3)nnc1C(C)C	0%	21%	?	3%	?	?
Cc1nc2c(ccc3nc(NC(=O)Cc4ccccc4)sc32)s1	-1%	?	?	18%	25%	24µM*
Nc1nnc(CC(=O)N/N=C/c2cccc([N+](=O)[O-])c2)s1	0%	-10%	6%	1%	5%	3%
Cc1ccc(N2C(=O)C3C(C2=O)C2C=CC3C23CC3)cc1 (stereo not given)	-6%	-7%	11%	6%	10%	11µM*
Cc1cc(C(=O)Nc2ccc3[nH]ccc3c2)no1	.	.	2.8µM*	?	2.2µM*	11µM*
CCc1cc2c(=O)c(-c3ccc4c(c3)OCCO4)coc2c(CN2CCCCC2C)c1O (stereo not given)	4%	.	21%	12%	7%	6.7µM*
C[C@@H]1C[C@](C)(C(=O)c2ccco2)C=C1c1ccco1	-1%	2%	.	.	.	.
COc1ccc(C)cc1C1=Nc2ccccc2C1(C)C	-6%	-39%	2%	2%	-3%	-5%
O=C(NCc1ccccc1)c1c[nH]c2cc3c(cc2c1=O)OCCO3	5%	13µM*	2.5µM*	?	3.2µM*	2.4µM*
CCOC(=O)c1c(N)sc2c(OC)c(Br)ccc12	1%	-10%	.	.	.	19µM*
COc1ccc(NC(=O)c2ccc3snnc3c2)cc1	1%	13µM*	2.8µM*	?	?	9.5µM*
Cc1nn(-c2ccc(Br)cc2)c(=O)c2ccccc12	.	.	2.8µM*	23%	?	8.5µM*
Cc1nn2cc(-c3cccc(Cl)c3)cnc2c1Cl	-4%	13µM*	?	18%	-12%	-20%
Cc1cccc(/C(N)=N/OC(=O)CCCN2C(=O)c3ccccc3C2=O)c1	-6%	5%	3%	2%	-5%	-1%
Nc1nonc1-c1noc(N2CCCCC2)n1	7%	14%	?	?	-2%	19µM*
COc1cccc(NC(=O)CSc2nnc(C)s2)c1	4%	?	-4%	12%	0%	5%
O=C(Nc1ccc2c(c1)OCO2)Nc1ccc(Cl)cc1Cl	18%	?	?	?	?	4.8µM*
Cc1c(C)n(CCO)c2ncnc(Nc3ccc(F)cc3)c12	.	.	?	?	25%	19µM*
Cc1nc2ccc(C(=O)Nc3cccc([N+](=O)[O-])c3)cc2s1	1%	?	?	12%	?	?
c1ccc(-c2noc(-c3ccno3)n2)nc1	.	.	28%	9%	16%	-10%
O=[N+]([O-])c1ccc(-c2nc(C(Cl)Cl)c3ccccc3n2)cc1	.	.	-55%	8%	-37%	3%
CCOc1ccc(NC(=O)c2ccc3nc(C(C)C)oc3c2)cc1	.	.	.	.	.	-17%
SMILES	KinaseGlo FLuc	SMN2 splice up	Rab9 promoter act	ELG1 genotoxic	NPC1 prom act	FLuc modulator
Cc1cccnc1NC(=O)c1ccc(S(=O)(=O)N2CCCCCC2)cc1	.	.	5%	-1%	2%	0%
Cc1ccc(-n2c(C)nn(CCOc3ccccc3)c2=O)cc1	1%	11µM*	3.2µM*	?	?	?
CCOc1ccc(-c2cn3c(n2)sc2cc(C(=O)NCCCN(CC)CC)ccc23)cc1	.	.	.	.	.	3%
COc1ccc(-c2noc(Cc3cccs3)n2)cc1	-5%	17%	2.8µM*	?	?	5.4µM*
CC1CCCCN1Cc1c(O)ccc2c(=O)c(-c3ccccc3Cl)c(C(F)(F)F)oc12 (stereo not given)	.	-13%	.	.	.	-3%
c1ccncc1	.	-3%	.	.	.	.
